Assay outcomes (PubChem BioAssay)
Shown are actives, neighbours in structure and some others; about 10% of the full set was active somewhere.
HP1b chromo inh: HP1-beta chromodomain-methylated histone interaction inhibition; actives 0.56% (n = 390,000); AID 540317; Potency, µM (doses to about 114 µM), inactives show at the top dose activity change, negative = inhibition, hits mostly inhibitors; AlphaScreen HP1-beta / biotin-H3K9me3 peptide binding; note: potency is the fitted concentration of half-maximal effect; nearly all actives have a fitted effect of over 70% in size
Target sequence (P83916 whole entry, looked up): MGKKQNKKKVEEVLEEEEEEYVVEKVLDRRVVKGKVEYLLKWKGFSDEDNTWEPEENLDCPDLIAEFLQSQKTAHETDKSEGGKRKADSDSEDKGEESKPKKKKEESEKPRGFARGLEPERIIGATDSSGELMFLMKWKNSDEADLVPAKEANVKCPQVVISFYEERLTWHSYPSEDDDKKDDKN
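Compound inhibition of the preformed complex between 50 nM HP1-beta and 50 nM biotinylated H3K9me3 peptide was read by AlphaScreen. Buffer was PBS pH 7.4 with 0.01% Tween-20. Incubations ran 30 min at room temperature, with 10 ug/mL donor/acceptor beads.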
CtBP-E1A inh: blocks the CtBP interaction with E1A | activity change, % (test concentration not listed) | actives 0.49% (n = 340,000) | AlphaScreen GST-E1A/His-CtBP binding, 1536-well; hits give low values; in the data active = activity change below about -65%; inconclusive = mostly about -30% to -63%; note: % is set by controls: 0 for no effect and ±100 for the full control effect
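In 5 uL wells, 23 nL compound meets equimolar GST-E1A and His-CtBP (5X stock 125 nM each) for 2 h, 37 °C. Beads (5X, 50 ug/mL) then 1 h, 37 °C, dark.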
Six1-Eya2 inh: inhibitors of human Six1/Eya2 interaction. Q15475+O00167. AlphaScreen GST-Six1/His-Eya2 binding, biochemical; hits give low values. activity change, % (no concentration beside the values). actives 0.56% (n = 360,000). AID 651725; in the data active = activity change below about -65%; inconclusive = mostly about -30% to -63%; note: % is set by controls: 0 for no effect and ±100 for the full control effect
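GST-Six1 + His-Eya2 (5X stock: 250/500 nM); Tris pH 8.0, 300 mM NaCl, 0.05% BSA, 0.02% Tween 20; GSH donor/Ni acceptor beads; 1 h 37 °C dark; AlphaScreen readout.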
BAZ2B block: BAZ2B (human) inhibition; actives 4.4% (n = 360,000); Q9UIF8; Potency, µM (top dose mostly 114 µM), for inactives: top-dose activity change, negative = inhibition, most hits filed as inhibitors; AlphaScreen BAZ2B-H3K14Ac peptide displacement; note: potency is the fitted concentration of half-maximal effect; % is set by controls: 0 for no effect and ±100 for the full control effect; nearly all actives have a fitted effect of over 60% in size
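In this displacement format the biotinylated H3(5-23) peptide acetylated at Lys14 serves as ligand at 50 nM, with BAZ2B at 50 nM in PBS pH 7.4 containing 0.01% Tween-20. Donor and acceptor beads are 10 ug/mL final.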
G9a block: G9a (human) methyltransferase inhibition; Q96KQ7; Potency, µM (titrated, usually from 102 µM), for the others: top-dose activity, negative = inhibition, most hits filed as inhibitors; G9a H3K9 monomethylation, AlphaScreen, 2 h; AID 504332; actives 8.8% (n = 350,000); note: potency is the fitted concentration of half-maximal effect; % is set by controls: 0 for no effect and ±100 for the full control effect; nearly all actives have a fitted effect of over 75% in size
Target sequence (Q96KQ7 913-1193 limits assumed): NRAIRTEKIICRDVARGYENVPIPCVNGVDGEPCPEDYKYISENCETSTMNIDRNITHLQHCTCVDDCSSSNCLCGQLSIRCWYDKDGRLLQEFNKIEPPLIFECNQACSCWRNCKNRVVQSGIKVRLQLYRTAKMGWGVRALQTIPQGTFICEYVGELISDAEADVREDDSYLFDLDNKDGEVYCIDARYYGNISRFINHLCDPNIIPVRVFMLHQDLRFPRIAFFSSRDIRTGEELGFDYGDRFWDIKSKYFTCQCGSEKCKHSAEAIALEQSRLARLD
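AlphaScreen detection with an anti-monomethyl H3K9 antibody quantified product after a 2 h room-temperature reaction containing 500 nM biotinylated H3K9 peptide, 20 µM SAM and 20 nM enzyme, which had been preincubated 15 min with compound.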
JMJD2A Tudor inh: JMJD2A Tudor domain (human) inhibition | O75164 | AlphaScreen JMJD2A-Tudor / H3K4me3 peptide binding | Potency, µM (doses to about 114 µM), inactives show top-dose activity change, negative = inhibition, usual class: inhibitors | actives 4.4% (n = 390,000) | AID 504339; note: potency is the fitted concentration of half-maximal effect; % is set by controls: 0 for no effect and ±100 for the full control effect; nearly all actives have a fitted effect of over 50% in size
* = called active by the depositor; [ ] = remark or other dose. Unless noted, calls come from the whole dose curve; as a rule, active = well fitted inhibition curve with a large enough effect; inconclusive = small, poorly fitted or top-dose-only effect; inactive = no such curve, though single readings can be large or run the other way.

Screening O=C(/C=C/c1ccco1)Oc1cccc2cccnc12 returned HP1b chromo inh 7%, CtBP-E1A inh 0, Six1-Eya2 inh -79*, BAZ2B block 45µM* and JMJD2A Tudor inh inconclusive.
Screening COc1ccc(/C(C)=N/Nc2ccc(C(=O)O)cc2)cc1OC returned HP1b chromo inh 46%, CtBP-E1A inh -4, Six1-Eya2 inh -17, BAZ2B block -1%, G9a block inconclusive and JMJD2A Tudor inh -10%.
For CS(=O)(=O)c1ccccc1C(=O)N1CCN(S(=O)(=O)c2ccc(C3CCCCC3)cc2)CC1 the results were HP1b chromo inh 7%, CtBP-E1A inh -1, Six1-Eya2 inh -4, BAZ2B block -32%, G9a block 50µM* and JMJD2A Tudor inh -32%.
Screening O=C1CCCC2=C1C(c1ccco1)Nc1ccc3ccccc3c12 (stereo not drawn) returned HP1b chromo inh 50µM*, CtBP-E1A inh 0, Six1-Eya2 inh inconclusive, BAZ2B block 13µM*, G9a block 16µM* and JMJD2A Tudor inh 40µM*.
For CCc1nnc(NS(=O)(=O)c2ccc(NS(=O)(=O)c3ccc(NC(C)=O)cc3)cc2)s1 the results were BAZ2B block -2% and G9a block -4%.
Screening O=C(CC(Nc1ccccc1Cl)C(=O)OCC(=O)c1cccs1)c1ccccc1 (stereo not drawn) returned HP1b chromo inh 51%, CtBP-E1A inh 8, Six1-Eya2 inh 0, BAZ2B block -4%, G9a block 10µM* and JMJD2A Tudor inh -8%.
Cc1cc2c(s1)c1cnn(Cc3ccc(C(=O)O)cc3)c(=O)c1n2C was read as JMJD2A Tudor inh -5%.
CCOC(=O)c1cc(S(=O)(=O)Nc2c(C)cc(C)cc2C)[nH]n1 was read as HP1b chromo inh 22%[57 µM], BAZ2B block inconclusive, G9a block 18µM* and JMJD2A Tudor inh -29%.
O=C(Cn1cc(CNCc2ccccc2)nn1)Nc1cc(C(F)(F)F)ccc1Cl was read as JMJD2A Tudor inh -9%.
For Cn1c(SCc2cc(=O)n3cc(Br)ccc3n2)nnc1C1COc2ccccc2O1 (stereo not drawn) the results were HP1b chromo inh 30%, CtBP-E1A inh 1, Six1-Eya2 inh -5, BAZ2B block inconclusive, G9a block -18%[59 µM] and JMJD2A Tudor inh 50µM*.
For COc1cccc(NC(=O)CNC(=O)Cn2c(C)cc3ccccc3c2=O)c1 the results were HP1b chromo inh 34%, BAZ2B block 0%, G9a block 7%[59 µM] and JMJD2A Tudor inh -2%.
Screening CCOC(=O)N1CCN(C(=O)CSc2nnc(-c3ccc(C)c(C)c3)o2)CC1 returned HP1b chromo inh 66%, CtBP-E1A inh 4, Six1-Eya2 inh 1, BAZ2B block -7%, G9a block -10% and JMJD2A Tudor inh 4%.
For COCCn1c(C23CC4CC(CC(C4)C2)C3)n[nH]c1=S the results were HP1b chromo inh 28%, CtBP-E1A inh 2, Six1-Eya2 inh -5, BAZ2B block -5%, G9a block inconclusive and JMJD2A Tudor inh 7.1µM*.
`CCN1CCN(Cc2nc3cc(NC(=O)c4ccccc4[N+](=O)[O-])ccc3n2CC)CC1` gave HP1b chromo inh 26%, BAZ2B block -15%, G9a block -8%[59 µM] and JMJD2A Tudor inh -1%.
`CCc1cnc2c(c1SCC(=O)NCc1ccc(F)cc1)c(=O)n(C)c(=O)n2C` gave HP1b chromo inh 18%, BAZ2B block 1%, G9a block 1%[59 µM] and JMJD2A Tudor inh -10%.
Screening O=C(NCCOc1ccc(F)cc1)C1CCC(=O)N(CCCN2CCOCC2)C1 (stereo not drawn) returned HP1b chromo inh 52%, CtBP-E1A inh 5, Six1-Eya2 inh 2, BAZ2B block -1%, G9a block 14% and JMJD2A Tudor inh -17%.
For CCc1cccc(-n2c(=O)c3cccnc3n2CC(=O)Nc2ccccc2C(=O)OC)c1 the results were HP1b chromo inh 29%, BAZ2B block 5%, G9a block 5%[59 µM] and JMJD2A Tudor inh 12%.
For COCCNC(=S)NN(c1ccccc1)c1ccccc1 the results were HP1b chromo inh -13%, CtBP-E1A inh -5, Six1-Eya2 inh 8, BAZ2B block -37%, G9a block 28µM* and JMJD2A Tudor inh -27%.
Screening COc1ccc(CNC(=O)Cn2c(=O)nc(-c3ccccc3F)c3cc(Cl)ccc32)cc1OC returned HP1b chromo inh 5%, BAZ2B block -19%, G9a block -20%[59 µM] and JMJD2A Tudor inh -14%.
For CCN(CC)S(=O)(=O)c1ccc2oc(SCC(=O)NC3CC3)nc2c1 the results were HP1b chromo inh -22%, CtBP-E1A inh -4, Six1-Eya2 inh 2, BAZ2B block inconclusive, G9a block 13µM* and JMJD2A Tudor inh -1%.
For O=C(Nc1cccc([N+](=O)[O-])c1)N1CCCc2ccccc21 the results were HP1b chromo inh 20%, CtBP-E1A inh 2, Six1-Eya2 inh 0, BAZ2B block -35%, G9a block 12% and JMJD2A Tudor inh -28%.
For NS(=O)(=O)c1ccc(NC(=O)C2Cc3ccccc3N2C(=O)c2ccccc2)cc1 (stereo not drawn) the results were HP1b chromo inh 20%, BAZ2B block -4%, G9a block 10%[12.7 µM] and JMJD2A Tudor inh 2%.
Screening Cc1ccc(N2CCN(S(=O)(=O)c3ccc(Cl)c4ccccc34)CC2)c(C)c1 returned HP1b chromo inh 58%, BAZ2B block inconclusive, G9a block 11%[59 µM] and JMJD2A Tudor inh 10%.
For CCN(CC)S(=O)(=O)c1cccc(NC(=O)c2ccc(C#N)cc2)c1 the results were HP1b chromo inh 35%, CtBP-E1A inh -12, Six1-Eya2 inh 3, BAZ2B block -17%, G9a block 20µM* and JMJD2A Tudor inh -12%.
For COc1ccc(C(OCC(O)CNCCc2ccccc2)c2ccc(OC)cc2)cc1 (stereo not drawn) the results were HP1b chromo inh inconclusive, CtBP-E1A inh 2, Six1-Eya2 inh 3, BAZ2B block 32µM*, G9a block 6%[0.501 µM] and JMJD2A Tudor inh 3.5µM*.
Screening CCc1nnc2c3ccccc3nc(Nc3cc(C)cc(C)c3)n12 returned HP1b chromo inh 29%, BAZ2B block -2%, G9a block -20%[59 µM] and JMJD2A Tudor inh -2%.
For COC(=O)c1ccccc1NC(=O)c1ccc2c(c1)CCN2S(C)(=O)=O the results were HP1b chromo inh 40%, BAZ2B block 6%, G9a block -1%[59 µM] and JMJD2A Tudor inh -14%.
`CCc1ccc(N(C(C)=O)c2nc(CCl)cs2)cc1` gave HP1b chromo inh 45%, CtBP-E1A inh 1, Six1-Eya2 inh -3, BAZ2B block -23%, G9a block 18µM* and JMJD2A Tudor inh -7%.
